# Measurements: PubChem BioAssay (NCATS)
# Several values for one entry are separate records, joined by “and”; a condition that tells them apart may be missing. Equal entries are not always repeated. Results filed as inconclusive are left out. Entries that show only a call come without a potency. Activity calls are given as the source filed them. Unless noted, the call rests on the fitted dose curve; in most records, active means well fitted curve in the direction sought with a large enough effect; inconclusive means small, poorly fitted or top-dose-only effect, or another doubt; inactive means no such curve, though single readings can be large; an effect the other way counts as inactive or inconclusive.
# Assays:
# [1] = NS1 protein of Zika virus - qHTS assay to identify small molecule inhibitors in human HEK 293 cells (AID 1347053); conditions: HEK293 ZIKV MR766 infection, NS1 TR-FRET, 24 h; series mostly up to 46.1 µM; further: nearly all actives have a fitted effect of over 55% in size; further: potency means the concentration at half of the fitted maximal effect
# In short: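 Compound-treated (1 h pre-infection) HEK 293 cells infected with ZIKV MR766, MOI = 0.5; after 24 h at 37 C, NS1 read by TR-FRET; data normalized to uninfected and infected controls.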
# [2] = qHTS of pediatric cancer cell lines to identify multiple opportunities for drug repurposing: Primary screen for TC32 cells (AID 1347089); conditions: TC32 Ewing sarcoma viability, CellTiter-Glo luminescence, 48 h; series mostly up to 45.8 µM; further: nearly all actives have a fitted effect of over 60% in size; further: potency means the concentration at half of the fitted maximal effect
# In short: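 In the primary qHTS, MIPE compounds were tested at 11 concentrations (0.78 nM to 46 µM) and NPC compounds at 8 (0.59 nM to 46 µM) on TC32 cells for 48 h. CellTiter-Glo luminescence gave viability.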
# [3] = qHTS of pediatric cancer cell lines to identify multiple opportunities for drug repurposing: Primary screen for DAOY cells (AID 1347090); conditions: DAOY medulloblastoma viability, CellTiter-Glo luminescence, 48 h; series mostly up to 46 µM; further: nearly all actives have a fitted effect of over 55% in size; further: potency means the concentration at half of the fitted maximal effect
# In short: (§1)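 Viability measured as metabolically active cells via CellTiter-Glo luminescence following 48 hours of compound exposure, 11-point dilutions in confirmatory testing. 500-1,000 cells/well plated 5 hours before dosing; controls were DMSO and 2.3 µM bortezomib.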
# [4] = qHTS of pediatric cancer cell lines to identify multiple opportunities for drug repurposing: Primary screen for SJ-GBM2 cells (AID 1347091); conditions: SJ-GBM2 viability, CellTiter-Glo luminescence, 48 h; series mostly up to 46 µM; further: potency means the concentration at half of the fitted maximal effect
# In short: as §1
# [5] = molecular target: T1, Tyrosine-protein phosphatase non-receptor type substrate 1 (Homo sapiens) + Leukocyte surface antigen CD47 (Homo sapiens) (UniProt P78324+Q08722); assay: CD47-SIRPalpha protein protein interaction - LANCE assay qHTS validation (AID 1347057; active means well fitted curve in the direction sought with a large enough effect in the signal ratio, with a control signal flat, not every such curve was filed as active; the % refers to the signal ratio); conditions: Recombinant CD47-His / biotin-SIRPalpha, TR-FRET ratio; series mostly up to 38.3 µM
# T1 sequence (P78324 whole entry, looked up, the tested form may be a part): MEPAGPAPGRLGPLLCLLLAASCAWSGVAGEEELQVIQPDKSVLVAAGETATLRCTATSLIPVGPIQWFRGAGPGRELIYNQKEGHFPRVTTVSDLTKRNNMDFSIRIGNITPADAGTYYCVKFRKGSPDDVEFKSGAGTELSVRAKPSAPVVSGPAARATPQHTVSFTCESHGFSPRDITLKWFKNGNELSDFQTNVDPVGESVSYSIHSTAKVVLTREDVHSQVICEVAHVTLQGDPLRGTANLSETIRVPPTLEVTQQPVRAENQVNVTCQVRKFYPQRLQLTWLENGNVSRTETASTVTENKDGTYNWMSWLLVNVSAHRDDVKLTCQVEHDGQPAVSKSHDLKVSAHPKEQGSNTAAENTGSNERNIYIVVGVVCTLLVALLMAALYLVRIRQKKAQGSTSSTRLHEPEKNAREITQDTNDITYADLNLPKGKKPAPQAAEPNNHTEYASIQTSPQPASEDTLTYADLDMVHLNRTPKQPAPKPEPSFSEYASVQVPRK
# T1 sequence (Q08722 whole entry, looked up, the tested form may be a part): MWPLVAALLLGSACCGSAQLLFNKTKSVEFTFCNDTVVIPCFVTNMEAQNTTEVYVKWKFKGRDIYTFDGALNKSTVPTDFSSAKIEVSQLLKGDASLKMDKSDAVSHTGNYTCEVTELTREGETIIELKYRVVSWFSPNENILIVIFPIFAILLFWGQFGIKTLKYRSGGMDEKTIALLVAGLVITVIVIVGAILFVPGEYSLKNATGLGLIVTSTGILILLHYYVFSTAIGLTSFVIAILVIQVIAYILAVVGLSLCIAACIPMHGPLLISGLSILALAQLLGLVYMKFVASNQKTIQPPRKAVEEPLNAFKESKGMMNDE
# In short: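 Inhibition of soluble CD47/SIRPalpha ectodomain association by titrated compounds, measured as 665/615 nm time-resolved FRET ratio after sequential 30 min room-temperature incubations.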
# [6] = molecular target: T1, Tyrosine-protein phosphatase non-receptor type substrate 1 (Homo sapiens) + Leukocyte surface antigen CD47 (Homo sapiens); assay: CD47-SIRPalpha protein protein interaction - Alpha assay qHTS validation (AID 1347059); conditions: AlphaScreen CD47-His/biotin-SIRPalpha binding, LOPAC; series mostly up to 38.3 µM;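 further: bead proximity luminescence from CD47 binding SIRPalpha after compound preincubation with SIRPalpha; potency means the concentration at half of the fitted maximal effect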
# In short: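 SIRPalpha-biotin 25 nM + cpd, 30 min RT, dark; add CD47-His 12.5 nM, 30 min; add Ni-NTA/SAV beads 10 ug/mL, 30 min; AlphaScreen. Buffer PBS pH 7.4 + 0.05% IGEPAL CA-630. Non-biotinylated SIRPalpha as control inhibitor.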
# [7] = molecular target: Parathyroid hormone/parathyroid hormone-related peptide receptor (Homo sapiens) (UniProt Q03431); assay: qHTS for PTHR1 Agonists: Optimization Screen against the NCGC LOPAC library (AID 1347079); conditions: HEK293 GP2 PTHR1 GloSensor cAMP luminescence, 1 h; series mostly up to 57.1 µM;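 further: GloSensor cAMP luminescence in HEK-293 GP2 cells expressing human PTHR1 with IBMX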
# Parathyroid hormone/parathyroid hormone-related peptide receptor (Homo sapiens), sequence (Q03431 whole entry, looked up): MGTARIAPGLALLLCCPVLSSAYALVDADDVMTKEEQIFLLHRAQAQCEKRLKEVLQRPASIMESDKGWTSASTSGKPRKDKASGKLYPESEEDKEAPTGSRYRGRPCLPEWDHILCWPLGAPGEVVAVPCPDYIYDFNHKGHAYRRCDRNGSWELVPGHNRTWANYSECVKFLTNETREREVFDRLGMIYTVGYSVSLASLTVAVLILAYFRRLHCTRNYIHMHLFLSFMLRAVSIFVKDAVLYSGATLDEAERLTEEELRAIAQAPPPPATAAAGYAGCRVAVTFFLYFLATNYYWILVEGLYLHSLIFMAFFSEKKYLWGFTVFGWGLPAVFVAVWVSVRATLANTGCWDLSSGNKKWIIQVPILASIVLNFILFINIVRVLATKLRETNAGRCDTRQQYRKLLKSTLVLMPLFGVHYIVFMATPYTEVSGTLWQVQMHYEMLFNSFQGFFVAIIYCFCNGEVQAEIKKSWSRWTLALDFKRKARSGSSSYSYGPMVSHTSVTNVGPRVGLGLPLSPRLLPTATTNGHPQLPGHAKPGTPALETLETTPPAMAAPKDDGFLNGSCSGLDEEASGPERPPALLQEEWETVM
# In short: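 Signal increase flags agonism. GP2 cells, derived from HEK-293, express human PTHR1 and a GloSensor cAMP construct.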
smiles,measurement,setting,value
CCc1nc(N)nc(N)c1-c1ccc(Cl)cc1,Potency,[1],9.35 µM (active)
same,Potency,[2],3.74 µM (active) and 11.7 µM (active)
same,Potency,[3],5.31 µM (active) and 18.7 µM (active)
same,Potency,[4],2.66 µM (active) and 4.18 µM (active)
C=C(c1ccc(C(=O)O)cc1)c1cc2c(cc1C)C(C)(C)CCC2(C)C,Potency,[1],inactive
same,Potency,[2],inactive
same,Potency,[4],26.6 µM (active)
O=Nc1c(-c2c(O)[nH]c3cc(Br)ccc23)[nH]c2ccccc12,outcome,[5],inactive
same,Potency,[6],1.31 µM (active)
same,outcome,[7],inactive
same,Potency,[3],11.8 µM (active)
same,Potency,[4],5.9 µM (active)
COc1c(O)cc2c(c1O)[C@@H]1O[C@H](CO)[C@@H](O)[C@H](O)[C@H]1OC2=O,Potency,[1],inactive
same,Potency,[3],inactive
same,Potency,[4],inactive
Cc1ccc(Nc2nccc(N(C)c3ccc4c(C)n(C)nc4c3)n2)cc1S(N)(=O)=O,Potency,[1],inactive
same,Potency,[2],inactive
same,Potency,[4],14.8 µM (active)
COC(=O)C1=C(C)NC(C)=C(C(=O)OC(C)C)C1c1cccc2nonc12 (centres undefined),Potency,[1],inactive
same,Potency,[4],inactive
CC(=O)Nc1ccc(O)cc1,Potency,[1],inactive
same,Potency,[3],inactive
same,Potency,[4],inactive
COc1cc(Nc2c(C#N)cnc3cc(OCCCN4CCN(C)CC4)c(OC)cc23)c(Cl)cc1Cl,Potency,[3],13.3 µM (active) and 23.5 µM (active)
same,Potency,[4],23.7 µM (active)
O=C(OC1C[C@H]2CC[C@@H](C1)[N+]21CCCC1)C(O)(c1ccccc1)c1ccccc1 (some centres undefined),Potency,[1],inactive
same,Potency,[2],inactive
same,Potency,[3],inactive
same,Potency,[4],inactive
COc1ccc(C2(C#N)CCC(C(=O)O)CC2)cc1OC1CCCC1 (centres undefined),Potency,[1],inactive
same,Potency,[3],inactive
same,Potency,[4],inactive
O=C(NOCC1CC1)c1ccc(F)c(F)c1Nc1ccc(I)cc1Cl,Potency,[3],21.1 µM (active) and 11.8 µM (active)
same,Potency,[4],9.35 µM (active)
COc1cc(OC)c(C(=O)CCCN2CCCC2)c(OC)c1,Potency,[1],inactive
same,Potency,[3],inactive
same,Potency,[4],inactive
CC(C)(S)[C@@H](N)C(=O)O,Potency,[1],inactive
same,Potency,[3],inactive
same,Potency,[4],inactive
CCOC(=O)c1c(C)n(C)c2ccc(O)cc12,Potency,[1],inactive
same,Potency,[3],inactive
same,Potency,[4],inactive
CC(C)[N+]1(C)[C@@H]2CC[C@H]1CC(OC(=O)C(CO)c1ccccc1)C2 (some centres undefined),Potency,[1],inactive
same,Potency,[2],inactive
same,Potency,[4],inactive
C=CCc1cc(OC)c(O)c(C(=O)NCCO)c1,Potency,[1],inactive
same,Potency,[3],inactive
same,Potency,[4],inactive
CCCOc1ccc2nc(NC(=O)OC)[nH]c2c1,Potency,[1],0.0469 µM (active)
same,Potency,[3],66.8 nM (active) and 14.8 nM (active)
same,Potency,[4],0.001 µM (active)
O=C(O)c1cn(-c2ccc(F)cc2)c2cc(N3CCNCC3)c(F)cc2c1=O,Potency,[1],inactive
same,Potency,[3],inactive
same,Potency,[4],inactive
Cc1cccc(CN2CCN(C(c3ccccc3)c3ccc(Cl)cc3)CC2)c1 (centres undefined),Potency,[1],inactive
same,Potency,[2],inactive
same,Potency,[4],inactive
CCCS(=O)c1ccc2nc(NC(=O)OC)[nH]c2c1 (centres undefined),Potency,[1],inactive
same,Potency,[3],26.6 µM (active) and 23.5 µM (active)
same,Potency,[4],21.1 µM (active) and 18.7 µM (active)
Cc1ccc(NC(=O)c2ccc(CN3CCN(C)CC3)cc2)cc1Nc1nccc(-c2cccnc2)n1,Potency,[1],inactive
same,Potency,[3],inactive
same,Potency,[4],inactive
O=c1oc2cc(O)ccc2s1,Potency,[1],inactive
same,Potency,[3],inactive
same,Potency,[4],inactive
CC1(C)CCC(C)(C)c2cc(NC(=O)c3ccc(C(=O)O)cc3)ccc21,Potency,[1],inactive
same,Potency,[4],inactive
S=c1nc[nH]c2nc[nH]c12,Potency,[1],14.8 µM (active)
same,Potency,[3],2.66 µM (active) and 5.9 µM (active)
same,Potency,[4],1.19 µM (active) and 3.32 µM (active)
Cc1cc2cc3c(C)cc(=O)oc3c(C)c2o1,Potency,[1],inactive
same,Potency,[2],inactive
same,Potency,[4],inactive
O=P(O)(O)C(O)(Cn1ccnc1)P(=O)(O)O,Potency,[2],inactive
same,Potency,[3],inactive
same,Potency,[4],inactive
Nc1nc(Cl)nc2c1ncn2[C@H]1C[C@H](O)[C@@H](CO)O1,Potency,[2],1.17 µM (active)
same,Potency,[4],7.43 µM (active)
Oc1ccc(OCc2ccccc2)cc1,Potency,[1],inactive
same,Potency,[3],inactive
same,Potency,[4],inactive
CN(C)CCc1c[nH]c2ccc(Cn3cncn3)cc12,Potency,[1],inactive
same,Potency,[3],inactive
same,Potency,[4],inactive
Cc1cccc(C)c1OCC(=O)N[C@@H](Cc1ccccc1)[C@@H](O)C[C@H](Cc1ccccc1)NC(=O)[C@H](C(C)C)N1CCCNC1=O,Potency,[1],inactive
same,Potency,[3],inactive
C[C@]12CCC(=O)C=C1CC[C@@H]1[C@H]2[C@@H](O)C[C@@]2(C)[C@H]1CC[C@]2(O)C(=O)CO,Potency,[1],inactive
same,Potency,[3],inactive
same,Potency,[4],inactive
CCC[C@@H]1C[C@@H](C(=O)N[C@@H]([C@H]2O[C@H](SC)[C@H](O)[C@@H](O)[C@H]2O)[C@@H](C)O)N(C)C1,Potency,[1],inactive
same,Potency,[3],inactive
same,Potency,[4],inactive
